Assay results as given in PubChem BioAssay AID1159580 (chemical genetic matrix, 2015).
In all, about 5,500 compounds went through this assay and about 2,000 (36%) were called active. Roughly 18% stayed inconclusive and do not appear here. No stated cut-off is given here; in the data, active means normalized growth mostly below about 0.91 (no sharp cut-off); inconclusive means no clear call, values can overlap the other calls; inactive means mostly above about 0.92. Some of the results follow.

Test: chemical genetic growth profiling, strain panel (AID 1159580);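 further: tested at 20 µM; growth read once vehicle control cultures reached saturation at 30 °C; 1 = growth at the plate median or of vehicle wells; lower values mean less growth of the strain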
Conditions: S. cerevisiae deletion strains, growth OD

Measured: normalized growth

COc1cc(O)c(C(C)=O)c(O)c1
inactive: locus YHR030C, strain SLT2, active compounds read low 1.05 | locus YHR079C, strain IRE1, active compounds read low 1.03 | locus YJL095W, strain BCK1, active compounds read low 0.989 | locus YJR066W, strain TOR1, active compounds read low 0.979 | locus YLR113W, strain HOG1, active compounds read low 0.935 | locus YNL183C, strain NPR1, active compounds read low 0.925 | locus YOR231W, strain MKK1, active compounds read low 1.04 | locus YPL256C, strain CLN2, active compounds read low 0.992

Nc1nc2c(nc(Br)n2C2OC3COP(=O)(O)O[C@@H]3C2O)c(=O)[nH]1 (stereo partly drawn)
inactive: locus YAL040C, strain CLN3, active compounds read low 0.947 | locus YDR363W, strain ESC2, active compounds read low 0.993 | locus YER002W, strain NOP16, active compounds read low 1.02 | locus YGR229C, strain SMI1, active compounds read low 1.02 | locus YMR307W, strain GAS1, active compounds read low 0.998 | locus YNL153C, strain GIM3, active compounds read low 1.05 | locus YNL175C, strain NOP13, active compounds read low 1.02 | locus YNL197C, strain WHI3, active compounds read low 1.01 | locus YNL224C, strain SQS1, active compounds read low 1.02 | locus YOR083W, strain WHI5 (second series), active compounds read low 1.02
